Only some compounds are listed: those with a hit (about 12% of all), similar ones and a draw of the others.
USP30 block – inhibitors of human USP30 deubiquitinase | Ubiquitin carboxyl-terminal hydrolase 30 (Homo sapiens), Q70CQ3 | purified USP30, Ub-rhodamine cleavage fluorescence | inhibition, % at 25 µM | 47,000 tested, 5.3% active | AID 1645860, 2021
USP17 inh – inhibitors of human USP17 deubiquitinase | inhibition, % at 50 µM | 47,000 tested, 6.5% active | purified USP17, Ub-rhodamine cleavage fluorescence, 3 h
UCHL1 block – inhibitors of human UCHL1 deubiquitinase | Ubiquitin carboxyl-terminal hydrolase isozyme L1 (Homo sapiens), P09936 | purified UCHL1, Ub-rhodamine cleavage fluorescence | inhibition, % at 20 µM | 47,000 tested, 0.2% active | AID 1645859, 2021
USP8 inh – inhibitors of human USP8 deubiquitinase; purified USP8, Ub-rhodamine cleavage fluorescence, 30 min; inhibition, % at 20 µM; 47,000 tested, 4.2% active; AID 1645853, 2021
USP10 inh – inhibitors of human USP10 deubiquitinase | inhibition, % at 20 µM | AID 1645856, 2021 | Ubiquitin carboxyl-terminal hydrolase 10 (Homo sapiens), Q14694 | 47,000 tested, 1.1% active | purified USP10, Ub-rhodamine fluorescence, 60 min
USP7 block – inhibitors of human USP7 deubiquitinase; 47,000 tested, 0.3% active; inhibition, % at 20 µM; purified USP7, Ub-rhodamine cleavage fluorescence; Ubiquitin carboxyl-terminal hydrolase 7 (Homo sapiens), Q93009; AID 1645854, 2021
Numbers without * were called inactive; / = not tested or not shown. Cut-off read from the data, not from the text of the source: active = inhibition above about 30%; inactive = the rest.

SMILES | USP30 block | USP17 inh | UCHL1 block | USP8 inh | USP10 inh | USP7 block
CCc1ccc2nc(N3CCN(C(=O)C4CCCCC4)CC3)sc2c1 | -35 | -9 | 0 | -5 | -5 | -57
COc1ccc2c(CCN=C(NC(=O)c3ccccc3)Nc3nc(C)cc(C)n3)c[nH]c2c1 | 0 | 0 | 9 | -7 | 2 | 12
O=C(CC1N=C(N2CCN(c3ccccc3)CC2)NC1=O)Nc1ccccc1 (centres undefined) | 16 | 29 | -1 | 3 | 0 | 2
CCCCc1nc2sc3c(SCC(=O)Nc4ccc(C(C)=O)cc4)ncnc3c2c2c1COC(C)(C)C2 | 1 | 16 | 1 | 0 | -3 | 4
Cc1c(Cc2ccccc2)c(=O)oc2cc3occ(-c4ccc5ccccc5c4)c3cc12 | -115 | 32* | -18 | -26 | -8 | -4
CCOC(=O)N1CCN(C(=O)c2cn(CC)c3ccc(S(=O)(=O)N4CCc5ccccc5C4)cc3c2=O)CC1 | -8 | 19 | 1 | 46* | 0 | 0
COc1cc(OC)cc(-n2c(=O)c3sccc3n(CC(=O)c3ccc(F)cc3)c2=O)c1 | 56* | 20 | 1 | 8 | 7 | 4
CN(C)c1ccc(CNC(=O)c2nnc(C(=O)Nc3ccccc3)s2)cc1 | -4 | 7 | 0 | 37* | 14 | 18
Cn1c(COc2ccccc2)nnc1SCc1cc(=O)c2cccc(Cl)c2[nH]1 | 1 | -5 | -1 | -8 | 0 | -8
COc1cc2nc(NC(=O)c3ccc(F)cc3Cl)sc(=O)c2cc1OC | 92* | 62* | 6 | 27 | 5 | -6
CC(C)NS(=O)(=O)c1ccc(C(=O)Nc2ccc(-c3nc4ccccc4o3)cc2)cc1 | -150 | 10 | -15 | -13 | -4 | -16
Cc1cc(=O)n(CC(=O)Nc2cccc(F)c2)c(N2CCCCC2)n1 | -7 | 0 | 3 | -2 | -1 | -17
Cc1cccc(NC(=O)c2cc3c(cc2Cl)N2CCCCCC2=NS3(=O)=O)c1C | -3 | -4 | -2 | -1 | 0 | 0
O=C(CN1CCCCC1)Nc1nnc(C(F)(F)F)s1 | / | 10 | 6 | 3 | 5 | 11
COc1ccc(S(=O)(=O)N2Cc3ccccc3N(C)C(C)C2)cc1OC (centres undefined) | -2 | 2 | 3 | 10 | 1 | 3
COc1ccc(-c2nc(CNC(=O)c3ccccc3C)cs2)cc1 | 9 | 20 | 0 | -5 | 0 | 57*
O=C(Nc1cccnc1)C1c2ccccc2C(=O)N(Cc2ccccc2)C12CCCC2 (centres undefined) | -8 | -26 | 0 | -2 | 5 | -58
CC(C)N1CCc2c(sc(NC(=O)CSc3ccc(Cl)cc3)c2C(N)=O)C1 | 18 | 50* | -20 | -26 | -5 | -21
CC1Cc2ccccc2N1CC(=O)N1CCN(S(=O)(=O)c2ccccc2)CC1 (centres undefined) | -73 | -2 | -4 | -7 | -7 | -5
COc1ccccc1NS(=O)(=O)c1ccc(NC(=O)Cc2ccc(Cl)cc2)cc1 | 3 | 45* | 0 | -5 | 18 | 10
COc1cc2c(cc1OC)-c1cc(Nc3ccc(Br)cc3)nc(=O)n1CC2 | 53* | 25 | -3 | 8 | 43* | 7
COc1cc(O)c2c(c1)C1=CC(=O)C(O)=C[C@]1(C)OC2=O | 48* | 46* | 9 | 14 | 29 | 1
Cc1c(C)n(Cc2cccnc2)c2ncnc(NCc3ccccc3)c12 | 1 | -17 | 2 | -24 | 4 | -1
COc1ccc(OC)c(C(C(=O)NC2CCCCC2)N(C(=O)c2ccc3c(c2)OCCO3)c2ccc(C)cc2)c1 (centres undefined) | 41* | 19 | 11 | 33* | 8 | 8
O=C(NCCCc1ccccc1)C1CCCN(C(=O)c2cc(-c3cccnc3)n[nH]2)C1 (centres undefined) | -28 | / | -1 | -6 | 0 | -3
COC(=O)c1sccc1-n1cccc1C(=O)C(=O)Nc1ccccc1C(F)(F)F | 10 | 19 | 4 | 20 | 2 | 1
CN(Cc1ccccc1F)C(=O)c1nc(-c2ccccc2)n(-c2ccccc2)n1 | 47* | 25 | 3 | 17 | 3 | 7
CC(=O)c1ccc(S(=O)(=O)N2CCC3(CC2)NC(=O)c2ccccc2N3)cc1 | 12 | 16 | 0 | 33* | 21 | 8
CC1CC(=O)Nc2ccccc2N1S(=O)(=O)c1ccc(C#N)cc1 (centres undefined) | 55* | 2 | 0 | -10 | -3 | 4

From PubChem BioAssay
